Common to all, as to assay: NCI-60 one-dose screen, 48 h (100 = growth as untreated, 0 = no growth, -100 = all killed)
Holding throughout (details): 10 µM unless noted

Assay [1] has as its system EKVX NSCLC.
In assay [2] the test system is SN12C renal.
The test system of assay [3] is UO-31 renal.
The subject of assay [4] is TK-10 renal.
In assay [5] the test system is CAKI-1 renal.
Assay [6] concerns A498 renal.
The test system of assay [7] is CCRF-CEM leukemia.
The subject of assay [8] is MOLT-4 leukemia.
The test system of assay [9] is SR leukemia.
Assay [10] has as its system ACHN renal.

In PubChem BioAssay (NCI) one finds growth data, which are given here for 29 molecules.

Compounds without any hit were thinned out: in the full panel of roughly 83,000, 20% have a hit.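 Note: values are percent growth. 100 is the growth of untreated cells, values between 100 and 0 indicate rising inhibition; between -100 and 0 indicates cell death.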 Values without a mark were called inactive. Calls of active or inactive are those of the source. The calls were made as follows: active = growth percent below 10; inactive = the rest.

Consider `CC(C)[C@H](NC(=O)Cn1cc(C(=O)O)nn1)C(=O)O`, for which the growth in assay [1] was 93.8%; in assay [2], 95.7%; in assay [3] it was 88.7%; in [4], 115%; in assay [5], 89.4%; in [6] it was 90.6%. In addition, the results for the growth in [7], in [8] and in assay [9] were 113%, 96.7% and 101%, respectively.

Consider `O=C1c2cc(Br)ccc2Oc2cc([N+](=O)[O-])ccc2N1c1ccc(I)cc1F`, for which the growth in assay [1] is 91.9%; in [2] it was 94.2%; in [3] it was 73%; in assay [4], 112%; in assay [5], 84.9%; in assay [6], 98.9%. The growth is 96.8% in assay [7] and 85% in assay [8].

`O=Cc1c(OCc2cnnn2CC(=O)Nc2ccc(Cl)cc2)ccc2ccccc12`: the growth was 96.6% in assay [1]; 97.3% in [2]; 73.2% in [3]; 118% in [4]; 94% in assay [5]; 96.7% in [6]. Further, the growth in [7] is 110%; in [8], 90.7%; in assay [9] it was 90.5%.

As to `NC(CCc1nc2ccccc2c(=O)[nH]1)C(=O)O` (centres undefined), the growth was 99.7% in assay [1]; 96.6% in [2]; 86.7% in assay [3]; 102% in [4]; 113% in [10]; 87.5% in [5]. The growth in assay [7] is 103%; in assay [8] it was 103%; in assay [9] it was 96.8%.

On to `O=C(O)c1cn(C2CC2)c2cc(N3CCN(C(=O)C[n+]4ccccc4)CC3)c(F)cc2c1=O`, for which the growth in assay [1] is 94.4%; in assay [2], 97.5%; in [3], 88.1%; in assay [4], 99.3%; in assay [5], 94.3%; in assay [6], 87.6%. Further, the growth in [7] was 97.4%; in [8], 104%; in assay [9], 107%.

On to `COc1ccc(C2C3=C(COC3=O)N(CCO)c3cc4c(cc32)OCCO4)cc1` (centres undefined), for which the growth in [1] was 121%; in assay [2], 95.4%; in assay [3] it was 101%; in assay [4], 91.6%; in [5], 80.8%; in [6] it was 93.7%. Further, the growth in assay [7] is 89.3%; in assay [8], 81.9%; in [9] it was 31.6%.

With `Cc1cc(Br)c(N)c(Br)c1`, the growth is 95.6% in [1]; 109% in assay [2]; 102% in assay [3]; 99.1% in assay [10]; 98% in assay [5]; 84.1% in assay [6]. The results for the growth in assay [7], in assay [8] and in assay [9] were 103%, 96.4% and 100%, respectively.

With `Clc1ccc(Nc2scc3[n+]2CCC3)cc1`, the growth in [1] is 60.3%; in assay [2], 98.2%; in assay [3], 81.3%; in assay [10] it was 104%; in [5], 84.8%; in [6] it was 82.5%. Besides, the growth in assay [7] is 95.8%; in assay [8] it was 94.6%; in assay [9] it was 113%.

For `O=C1Nc2ccccc2/C1=C/c1cccs1`, the growth in assay [1] was 73.2%; in assay [2], 89.9%; in [3] it was 62.2%; in assay [10], 86.7%; in assay [5] it was 90.4%; in assay [6], 106%. Further, the growth in assay [7] was 97.2%; in assay [8] it was 102%; in [9], 121%.

In the case of `CCCN1CCN(c2ccc3nc(-c4ccc5nc(-c6cc(OC)ccc6OC)[nH]c5c4)[nH]c3c2)CC1`, the growth in assay [1] is 96.7%; in assay [2] it was 99.2%; in assay [3] it was 85.7%; in assay [10], 106%; in [5], 106%; in [7] it was 3.98% (active). The growth in assay [8] is 77%; in assay [9] it was -25.6% (active).

With `CC(=O)c1ccc2oc(=O)n(Cc3ccc(C#N)cc3)c(=O)c2c1`, the growth in assay [1] was 101%; in [2], 99.3%; in [3] it was 85.6%; in assay [5], 94.6%; in [6], 91.1%; in [7], 106%. Moreover, the growth in [8] was 107%; in [9], 109%.

For `Cc1nn(-c2nc3ccccc3[nH]2)c2c1C(c1ccc(OCC(N)=O)cc1)CC(=O)N2` (centres undefined), the growth in assay [1] was 96.9%; in [2], 101%; in [3], 81.9%; in assay [10], 102%; in assay [5], 89.5%; in assay [6], 79.1%. Further, the values for the growth in [7], in assay [8] and in [9] were 22.5%, -20.1% (active) and 117%, respectively.

Consider `O=C(CCc1nnc2sc(COc3ccccc3)nn12)c1nc2ncccc2[nH]1`, for which the growth in [1] was 102%; in assay [2] it was 96.3%; in assay [3], 69%; in assay [10], 107%; in assay [5] it was 84.4%; in [6] it was 66.8%. Moreover, the values for the growth in assay [7] and in assay [8] were 118% and 113%, respectively.

As to `O=C(Nc1ccc(N2CCNCC2)cc1)c1[nH]ncc1Nc1ncnc2sc3c(c12)CCC3`, the growth was -86.8% (active) in assay [1]; -75.1% (active) in assay [2]; -85.6% (active) in [3]; -99.5% (active) in [10]; -93.1% (active) in assay [5]; 16.9% in assay [6]. Also, the growth was -32.1% (active) in [7], -39.3% (active) in [8] and -8.96% (active) in assay [9].

For `CC1=NCC2NC(=O)NC(C)=C12` (centres undefined), the growth is 100% in assay [1]; 99.2% in [2]; 83.6% in [3]; 109% in [10]; 92.8% in assay [5]; 99.7% in assay [7]. In addition, the growth in assay [8] is 107%; in assay [9], 104%.

In the case of `COC(=O)c1c2c(c(C)[n+]([O-])c1C)C(=O)C=C(NCc1ccccc1)C2=O`, the growth was -54.9% (active) in [1]; -89.1% (active) in assay [2]; -13.6% (active) in assay [3]; 18.1% in assay [4]; 3.56% (active) in [5]; 6.23% (active) in assay [7]. Also, the growth in assay [8] was -36.2% (active); in assay [9] it was 4.44% (active).

As for `COc1ccc(-n2c(C(O)c3ccccc3)nn(CN3CCOCC3)c2=S)cc1` (centres undefined), the growth is 111% in [1]; 91% in assay [2]; 77.5% in assay [3]; 88.6% in assay [10]; 97% in [5]; 115% in assay [6]. Besides, the growth is 96.6% in assay [7], 123% in assay [8] and 193% in [9].

Take `COc1ccccc1C(=O)/C=C/c1ccccc1`: the growth in assay [1] was 97.8%; in [2], 83.5%; in assay [3] it was 73.4%; in assay [10], 90.5%; in [5], 90.4%; in assay [6], 98.8%. For the same molecule, the results for the growth in assay [7], in assay [8] and in assay [9] were 46.3%, 81.1% and 43.1%, respectively.

`CCCC(=O)CC(C)=O.CCCC(=O)CC(C)=O.[Cu]`: the growth in assay [1] was 106%; in assay [2], 110%; in assay [3], 102%; in assay [10], 105%; in [5] it was 103%; in assay [6], 122%. The growth is 107% in assay [7], 99.2% in assay [8] and 85.6% in assay [9].

As for `S=C1NC2(c3ccccc3)CCC(=S)N2c2ccccc21` (centres undefined), the growth is 100% in assay [1]; 96.8% in [2]; 86.2% in [3]; 124% in [4]; 78.7% in [5]; 101% in assay [7]. In addition, the growth was 97.5% in assay [8] and 92.9% in [9].

Consider `O=c1oc2ccc(Br)cc2c(=O)n1-c1ccc(F)cc1F`, for which the growth was 39% in assay [1]; 6.17% (active) in assay [2]; 3.24% (active) in [3]; 4.95% (active) in assay [10]; -16.6% (active) in assay [5]; -39% (active) in assay [6]. In addition, the growth in assay [7] was 14.1%; in assay [8], 17.5%.

For `O=C1N=c2ccccc2=C1c1sc(=Nc2ccccc2)n(Nc2ccccc2)c1O`, the growth was 94.2% in assay [1]; 106% in [2]; 81.4% in assay [3]; 37.2% in [5]; 103% in assay [7]; 99.3% in [8]. In assay [9], the growth was 99.2%.

In the case of `CN1CCN(Cc2ccc(C(=O)Nc3cncc(C#Cc4cnc5cccnn45)c3)cc2C(F)(F)F)CC1`, the growth is 75% in [1]; 48.1% in assay [2]; 21.5% in assay [3]; 25.6% in assay [10]; 13.9% in assay [5]; 11.3% in assay [6]. Besides, the growth in [7] is 32.6%; in assay [8], 13.6%.

On to `O=C(c1nc2ccccc2[nH]1)C1C(c2ccc(F)cc2)C2CC3CCCCC3N2[C@@]12C(=O)Nc1ccc(Cl)cc12` (some centres undefined), for which the growth in [1] is 39.5%; in assay [2], 52%; in assay [3], 30.9%; in [10] it was 43.1%; in [5] it was 54.8%; in assay [6], 39.8%. Besides, the figures for the growth in assay [7], in [8] and in [9] were 33.3%, 11.4% and 21%, respectively.

Turning to `Nc1ccc(C2c3ccccc3Oc3ccccc32)cc1`, the growth in assay [1] is 86.3%; in assay [2], 98.5%; in assay [3] it was 81.7%; in [10], 97.6%; in assay [5], 87.2%; in [6] it was 124%. Moreover, the growth is 94.8% in assay [7], 83% in assay [8] and 97.8% in [9].

For the molecule `COc1cc2nc(NC3CCCC3)nc(NC3CCN(C(C)C)CC3)c2cc1OC`, the growth is 81.6% in assay [1]; 97.3% in assay [2]; 79.5% in assay [3]; 86.9% in assay [10]; 98.2% in [5]; 97.4% in [6]. For the same molecule, the growth is 66.4% in [7], 54.1% in [8] and -1.77% (active) in [9].

Turning to `CNCCNc1nc2ccccc2c2c(=O)c3cc(OC)ccc3sc12`, the growth in assay [1] was 59.2%; in assay [2] it was 66.3%; in [3] it was 41.1%; in assay [10], 35.4%; in assay [5], 48%; in assay [6], 45.7%. In addition, the growth is 2.47% (active) in [7], -28.8% (active) in assay [8] and 5.19% (active) in [9].

In the case of `O=c1oc2ccc(-c3ccc(F)cc3F)cc2c(=O)n1-c1cccc(C(F)(F)F)c1`, the growth in [1] is 13.5%; in assay [2], 4.72% (active); in assay [3], 1.41% (active); in assay [10], 6.31% (active); in [5] it was -12.6% (active); in assay [6], -42.6% (active). Besides, the growth in [7] was 10.4%; in assay [8], 1.99% (active).

As for `O=c1c(-c2nc3ccccc3[nH]2)cc2ccccc2n1Cc1cn(Cc2ccc(F)cc2)nn1`, the growth in assay [1] was 31.4%; in [2] it was 14.2%; in assay [3], -18.9% (active); in assay [10] it was 15%; in assay [5] it was 32.9%; in assay [6], -14.5% (active). The growth is 23.4% in [7], 19.9% in assay [8] and 30.2% in assay [9].
